Reference: PubChem BioAssay (NCATS)
Inconclusive results are not listed. Values without a mark were called inactive. The source made the active and inactive calls. The call rests on the fitted dose curve; in most records, active means well fitted inhibition curve with a large enough effect; inconclusive means small, poorly fitted or top-dose-only effect; inactive means no such curve, though single readings can be large or run the other way.

Each compound was assayed against Rap guanine nucleotide exchange factor 4 (Homo sapiens) (UniProt Q8WZA2) (assay: Confirmatory qHTS for antagonist of cAMP-regulated guanine nucleotide exchange factor 4 (EPAC2) (AID 1645885; further: nearly all actives have a fitted effect of over 25% in size)). Conditions: EPAC2 Rap1B-BODIPY-GDP exchange fluorescence, biochemical; series mostly up to 12.7 µM; activity change, negative = inhibition: at the top concentration.
Rap guanine nucleotide exchange factor 4 (Homo sapiens), sequence (Q8WZA2 whole entry, looked up): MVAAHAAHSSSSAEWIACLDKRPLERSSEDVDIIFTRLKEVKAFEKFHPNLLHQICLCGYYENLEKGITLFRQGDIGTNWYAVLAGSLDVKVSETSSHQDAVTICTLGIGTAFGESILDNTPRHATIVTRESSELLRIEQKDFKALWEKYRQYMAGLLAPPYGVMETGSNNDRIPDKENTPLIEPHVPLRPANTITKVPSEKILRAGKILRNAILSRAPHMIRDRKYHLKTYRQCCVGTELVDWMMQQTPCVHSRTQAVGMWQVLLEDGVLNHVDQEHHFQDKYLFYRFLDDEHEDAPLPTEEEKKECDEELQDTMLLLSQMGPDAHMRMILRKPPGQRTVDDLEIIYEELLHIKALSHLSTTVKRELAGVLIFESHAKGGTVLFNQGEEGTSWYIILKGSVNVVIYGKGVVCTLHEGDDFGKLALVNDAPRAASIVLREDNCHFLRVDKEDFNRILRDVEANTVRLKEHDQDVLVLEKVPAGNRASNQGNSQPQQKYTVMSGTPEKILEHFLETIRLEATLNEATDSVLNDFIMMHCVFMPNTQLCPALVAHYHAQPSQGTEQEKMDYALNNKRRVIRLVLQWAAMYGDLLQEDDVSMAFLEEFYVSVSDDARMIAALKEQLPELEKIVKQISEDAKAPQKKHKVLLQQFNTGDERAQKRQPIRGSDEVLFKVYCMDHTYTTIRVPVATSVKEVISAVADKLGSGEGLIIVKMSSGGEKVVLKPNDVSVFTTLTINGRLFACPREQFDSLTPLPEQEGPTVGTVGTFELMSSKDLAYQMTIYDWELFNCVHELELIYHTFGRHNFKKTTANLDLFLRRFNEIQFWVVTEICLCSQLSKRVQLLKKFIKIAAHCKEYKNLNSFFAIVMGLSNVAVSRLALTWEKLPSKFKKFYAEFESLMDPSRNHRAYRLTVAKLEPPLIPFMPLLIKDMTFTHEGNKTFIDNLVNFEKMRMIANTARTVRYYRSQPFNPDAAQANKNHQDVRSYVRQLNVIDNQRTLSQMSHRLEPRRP
On the % scale 0 is the no-effect control and ±100 the full control effect; potency means the concentration at half of the fitted maximal effect.

SMILES	activity change, negative = inhibition	outcome	Potency
Cc1nn(-c2ccccc2)c2nc(N)c(C#N)c(-c3ccc(O)c(O)c3)c12	70.1% [at 114 µM]	–	–
Cc1ccc(C)c(Oc2nc3c(c(=O)n(C)c(=O)n3C)n2Cc2ccccc2)c1	24.5%	–	–
COc1ccc(C(=O)NCCn2cc(SCc3cccc(F)c3)c3ccccc32)cc1OC	-10.8%	–	–
CC(=O)Nc1ccc(Nc2nnc(-c3ccc(O)cc3)c3ccccc23)cc1	-17.6% [at 114 µM]	–	–
COc1ccc(-c2ccc(C(=O)NC(C)C)c3occc23)c(C)c1	–	inactive	–
O=c1[nH]c(Nc2ccc(F)cc2)cc2ccccc12	-28.2% [at 114 µM]	–	–
O=C(Nc1cccc(S(=O)(=O)NCc2ccco2)c1)c1cc(-c2ccccc2)nc2ccccc12	-17.7% [at 114 µM]	–	–
COc1ccc(Cl)cc1C1CC(=O)Nc2cc3c(cc21)OCCO3 (stereo not given)	1.86%	–	–
CCOc1ccccc1C(=O)N1CCc2cc(OC)c(OC)cc2C1COc1ccc(OC)cc1 (stereo not given)	2.21%	–	–
O=C(Nc1ccc(-c2cn3ccccc3n2)cc1)c1cccs1	75.6% [at 114 µM]	–	–
O=C(CSc1nc2ccccc2o1)N/N=C/c1ccc(O)c(O)c1	–	inactive	–
Cc1cccc2sc(N(Cc3cccnc3)C(=O)c3cccs3)nc12	1.45%	–	–
Cc1ccc2c(c1)-c1c(cnn1CC(=O)N1CCN(c3cccc(C(F)(F)F)c3)CC1)CO2	–	inactive [at 12.7 µM]	–
CC(C)C(NC(=O)C1CC(=O)N(Cc2ccccc2)C1)c1nc2ccccc2[nH]1 (stereo not given)	-9.02% [at 114 µM]	–	–
Cc1ccc2c(c1)N(Cc1cccc(Cl)c1)C(=O)c1cccnc1O2	–	–	47.8 µM (active)
Cc1nc2ccccc2c2oc(C(=O)Nc3ccc4c(c3)OCCO4)cc12	-9.33% [at 114 µM]	–	–
COc1ccc2c(c1)Cc1sc(NC(=O)c3ccccc3Br)nc1-2	–	inactive [at 12.7 µM]	–
COc1ccccc1CN(C)C(=O)C(c1ccccc1)c1ccccc1	–	inactive	–
Cc1ccc(-c2nc3ccc(C)cn3c2Cc2cccc(F)c2)cc1	-35.6% [at 114 µM]	–	–
COc1ccc(Cl)cc1NC(=O)COC(=O)c1cc(NS(=O)(=O)c2cccs2)ccc1O	27.9% [at 114 µM]	–	–

SMILES	activity change, negative = inhibition	outcome	Potency
Clc1ccc(OCCn2c(-c3ccco3)nc3ccccc32)cc1	21.4% [at 114 µM]	–	–
COc1ccc(CNc2ncnc3onc(-c4ccc(F)cc4)c23)cc1	-7.78%	–	–
Cc1cc[n+](-c2[nH]c(=O)sc2/C=N/N=C(\[O-])c2ccccc2)cc1	-6.13% [at 114 µM]	–	–
Cc1csc2nc(-c3cccc(NC(=O)c4cccc(F)c4)c3)cn12	-4.54%	–	–
N#C/C(=C\c1ccc(-c2ccccc2C(=O)O)o1)c1nc2ccccc2[nH]1	–	inactive [at 12.7 µM]	–
CCOc1cc2c(cc1/C=C/c1noc(C)c1[N+](=O)[O-])OC(C)C2 (stereo not given)	-10.7%	–	–
Cc1cc(C)c2c(CN3CCCC3)cc(=O)oc2c1	–	inactive	–
Cc1ccc(SCC(=O)Nc2ccccc2N2CCOCC2)cc1	–	inactive	–
N/C(CSc1nc(-c2ccccc2)c(-c2ccccc2)o1)=N\O	–	–	16.9 µM (active)
O=C1NNC(c2ccccc2)=N/C1=C\c1ccccc1Cl	-12.9% [at 114 µM]	–	–
Nc1nc(CSc2ccc(Cl)cc2)nc(N2CCCCC2)n1	48.1% [at 114 µM]	–	–
CCn1c(SCC(=O)c2ccc(O)c(O)c2)nnc1-c1ccccc1OC	–	–	9.53 µM (active)
O=C(Cn1c(=O)c2ccccc2n(CC(=O)Nc2ccc(Cl)cc2)c1=O)NCCc1ccccc1	-26%	–	–
O=[N+]([O-])c1cccc(S(=O)(=O)Nc2cccc(-c3ccc(N4CCCC4)nn3)c2)c1	–	inactive [at 12.7 µM]	–
COc1cccc2cc(/C(=N/O)c3ccccc3)oc12	35.9% [at 114 µM]	–	–
C#Cc1ccc([C@H]2C=C(C(=O)NCc3ccccc3)O[C@@H](OCC)[C@@H]2CCCO)cc1	–	–	37.9 µM (active)
Cc1ccccc1C1(O)c2ccccc2-c2ccccc21	15.3% [at 114 µM]	–	–
Cc1ccc(C)c(CN2C(=O)C(O)(c3c[nH]c4ccccc34)c3ccccc32)c1 (stereo not given)	–	inactive [at 12.7 µM]	–
O=C(c1ccccc1Cc1ccccc1)N1CCN(S(=O)(=O)c2ccccc2Br)CC1	12.4% [at 114 µM]	–	–
CCOC(=O)Nc1cc2c(c(N)n1)N=C(c1ccccc1)CN2	-12.5% [at 114 µM]	–	–
